# Shown are actives, neighbours in structure and some others; about 3.1% of the full set was active somewhere.
# Anthrax LF prot – blocks Bacillus anthracis lethal factor protease; P15917; multiplex microsphere protease cleavage assay, LF; inhibition, % at 10 µM; 360,000 tested, 0.12% active; AID 588501; further: plate controls were buffer without enzyme for full effect and enzyme alone for no effect
# Target sequence (P15917 whole entry, looked up): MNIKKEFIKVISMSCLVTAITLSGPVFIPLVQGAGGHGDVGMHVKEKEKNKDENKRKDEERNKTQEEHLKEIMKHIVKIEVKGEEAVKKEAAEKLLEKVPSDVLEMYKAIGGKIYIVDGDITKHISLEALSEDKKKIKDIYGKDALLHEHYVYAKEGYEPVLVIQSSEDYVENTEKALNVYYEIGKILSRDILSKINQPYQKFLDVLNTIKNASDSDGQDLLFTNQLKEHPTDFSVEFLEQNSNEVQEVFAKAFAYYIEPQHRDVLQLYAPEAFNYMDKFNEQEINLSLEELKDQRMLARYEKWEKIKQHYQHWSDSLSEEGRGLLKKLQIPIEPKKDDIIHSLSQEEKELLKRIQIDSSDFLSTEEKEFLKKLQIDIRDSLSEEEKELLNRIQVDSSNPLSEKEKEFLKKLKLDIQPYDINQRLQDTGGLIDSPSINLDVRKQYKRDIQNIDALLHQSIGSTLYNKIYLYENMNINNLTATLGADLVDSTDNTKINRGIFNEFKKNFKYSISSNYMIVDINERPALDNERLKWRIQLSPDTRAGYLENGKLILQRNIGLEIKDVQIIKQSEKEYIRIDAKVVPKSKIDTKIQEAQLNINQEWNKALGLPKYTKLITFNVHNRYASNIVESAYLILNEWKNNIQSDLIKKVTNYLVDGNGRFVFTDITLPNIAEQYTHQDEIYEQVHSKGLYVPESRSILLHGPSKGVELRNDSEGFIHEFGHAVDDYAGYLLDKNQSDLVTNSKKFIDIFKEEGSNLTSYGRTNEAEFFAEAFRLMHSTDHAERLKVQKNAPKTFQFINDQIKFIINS
# Bead autofluor – compound fluorescence in toxin protease inhibitor counterscreen. 360,000 tested, 3.1% active. fluorescence intensity (no concentration beside the values). compound autofluorescence counterscreen, microsphere flow cytometry; hits give high values; in the data active means fluorescence intensity above about 16000; inconclusive means no clear call, values can overlap the other calls
# BoNT-A LC inh2 – blocks Botulinum neurotoxin A light chain protease; inhibition, % at 10 µM; AID 588499; 360,000 tested, 0.17% active; multiplex microsphere protease substrate cleavage, flow cytometry; further: plate controls were buffer without enzyme for full effect and enzyme alone for no effect
# BoNT-F LC inh – inhibitors of Botulinum neurotoxin F light chain protease. Multiplex microsphere protease cleavage assay, flow cytometry. inhibition, % at 10 µM. 360,000 tested, 0.22% active. AID 588497; in the data active means inhibition above about 35%, passing the limit was not always enough; inconclusive means no clear call, values can overlap the other calls; further: plate controls were buffer without enzyme for full effect and enzyme alone for no effect
# PriA SSB inh – inhibitors of Klebsiella pneumoniae PriA binding to SSB C-terminal tail; AlphaScreen SSBct-PriA binding, biotinylated peptide; inhibition, % at 33 µM; 430,000 tested, 0.6% active; AID 1272365; in the data active means inhibition mostly above about 37%, no sharp cut-off; inactive means mostly below about 20%;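 further: plate controls were negative control peptide for no effect and reference peptide for full effect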
# An asterisk follows results filed as active; ? = inconclusive; / = no result shown; ! = repeats disagree. Unless noted, no stated cut-off is given here; in the data, active means inhibition above about 30%; inconclusive means no clear call, values can overlap the other calls; inactive means below that.
SMILES,Anthrax LF prot,Bead autofluor,BoNT-A LC inh2,BoNT-F LC inh,PriA SSB inh
COc1ccc(C(CNC(=O)c2ccc(C)c(S(=O)(=O)N3CCCCC3)c2)N(C)C)cc1OC (stereo unspecified),4,4047,-1,-3,-2
COc1cccc(OC)c1C(=O)Nn1c(C2CCC2)nc2ccccc2c1=O,-8,19169*,?,7,-4
Cc1cc(S(=O)(=O)N2CCN(c3ccc(-c4ccco4)nn3)CC2)ccc1F,/,/,/,/,-7
O=C(CC=NOCc1ccc(Cl)cc1Cl)c1ccc(Cl)cc1,/,/,/,/,-14
COc1ccc(-n2c(NCCN(C)C)nc3sc4c(c3c2=O)CCCCC4)cc1,0,22405*,0,-1,-1
Cc1ccc(C(=O)OCC(=O)c2ccccc2)cc1,-6,6465,-2,-9,-7
CCOc1ccc(OCC)c(NC(=O)CCn2c(=O)oc3ccccc32)c1,1,19376*,?,0,-3
CCCCOC(=O)c1ccc(NC(=O)CSC2=Nc3ccccc3C3CC=NN23)cc1 (stereo unspecified),-2,22279*,-1,-4,-15
CCCCOC(=O)Nc1ccc(S(=O)(=O)Nn2cnnc2)cc1,-5,29599*,?,-20,-14
O=C(NCN1CCN(c2ccccc2F)CC1)c1ccccc1,0,23676*,-1,-2,-16
CCOC(=O)NCC#CCN1CCc2ccccc2C1,/,/,/,/,-16
Cc1c(Cl)ccc2sc(N(CCCn3ccnc3)C(=O)c3ccco3)nc12,/,/,/,/,69*
CCOC(=O)c1c(C)[nH]c(N=Nc2ccccc2C)c1C,-9,8580,-3,-19,62*!
Cc1ccc(C(=O)NC(C)c2ccc3c(c2)OCO3)s1 (stereo unspecified),-2,4079,0,-3,-18
O=C(Nc1nnc(-c2ccno2)o1)c1cc(Cl)ccc1Cl,/,/,/,/,7
Cc1snc(SCC(=O)NN=C(N)COc2cccc(C(F)(F)F)c2)c1C#N,/,/,/,/,6
CC(/C=C/c1ccco1)=N\NC(=O)c1cc(C)[nH]n1,-5,23188*,?,0,/
Cc1cc(C)cc(NC(=O)CSc2nnc(-c3ccccc3C)o2)c1,-8,19314*,?,0,-31
Cc1ccc(O)c(C(=O)c2cc(C#N)c(=O)n(-c3c(C)n(C)n(-c4ccccc4)c3=O)c2)c1,-1,16705*,-1,0,-13
C=CCN1C[C@@H](c2nc3ccccc3n2Cc2c(C)c(C)cc(C)c2C)CC1=O,/,/,/,/,-5
CCOC(=O)C1C(=O)NC(N2CCCCC2)=NC1c1ccccc1 (stereo unspecified),-2,22677*,-1,1,-8
Cc1cc(C)c2nc(N(CCN(C)C)C(=O)c3ccc4ccccc4c3)sc2c1,0,5505,3,-2,38*!
Nc1c(C(=O)N2CCCCC2)sc(=S)n1-c1ccccc1,0,21338*,-1,-2,17
CN(C)C(CNC(=O)C(=O)NCCC1=CCCCC1)c1ccsc1 (stereo unspecified),/,/,/,/,-8
N#Cc1c(N)sc(=S)c2c1CCCCC2,4,3216,6,-43,10
SMILES,Anthrax LF prot,Bead autofluor,BoNT-A LC inh2,BoNT-F LC inh,PriA SSB inh
CCOC(=O)c1sc(=S)n(-c2ccc(F)c(F)c2)c1N,0,21634*,-5,-4,-16
COc1ccc(C(C)(C)C)cc1NC(=O)c1ccoc1C,-9,21536*,1,-1,-20
CC(=O)Nc1cnn(Cc2ccc(Br)cc2)c1,-2,24279*,-3,-3,9
CCCN1CCCc2cc(CCNS(=O)(=O)c3ccccc3)ccc21,/,/,/,/,86
CCCN1CCCc2cc(CCNC(=O)c3c(F)cccc3F)ccc21,/,/,/,/,54*
Cc1ccc(OCCN2C(=O)c3ccccc3C2=O)cc1,-1,22823*,2,0,3
O=C(NCCc1ccc(Cl)cc1)c1cnccn1,-2,4749,-1,-11,-2
CC(C)CC(=O)NCCn1ncc2c(N3CCN(c4ccc(F)cc4)CC3)ncnc21,/,/,/,/,-8
CS(=O)(=O)Nc1ccc(C(=O)NCCC2=CCCCC2)cc1,-1,24230*,?,-6,-4
O=C(Nc1nc2c(s1)CCC[C@H]2C(=O)NCc1nc(-c2ccccc2)no1)c1ccc(Cl)cc1,/,/,/,/,-14
O=C(Nc1ccccc1Cl)C1CCCN(c2ccc(-c3ccco3)nn2)C1 (stereo unspecified),/,/,/,/,0
Cc1ccc(NC(=O)N2CCC(=O)N2)cc1,-8,23674*,-3,-5,-3
Cc1ccccc1-c1noc(C[C@H]2CCCN(C(=O)c3cc(-c4ccco4)on3)C2)n1,/,/,/,/,-3
Clc1ccc(OCCn2cnc(Cl)c2Cl)cc1,7,4527,0,-4,43*
COc1cc(C(=O)OCC(C)=O)ccc1OCc1c(C)noc1C,-3,4002,0,2,-7
O=C(Nc1nnc(-c2ccncc2)s1)C1CCCO1 (stereo unspecified),-5,16579*,-1,-3,-6
O=S(=O)(Cc1cccc(F)c1)N1CCC(Oc2cccnn2)CC1,/,/,/,/,-12
COc1cccc(OCCN2CCN(c3ncnc4c3cnn4-c3ccccc3)CC2)c1,-3,16922*,-2,-7,-8
COc1ccc(CNc2nc3c(c(=O)n(Cc4ccc(Br)cc4)c(=O)n3C)n2C)cc1,-5,20995*,-2,-6,9
CCc1nc(C)ccc1OCC(=O)NCCCN(C)C,-1,22619*,-2,-2,-16
CN1CCN(C(=O)c2ccc(-n3cccc3)cc2)CC1,1,20993*,?,-5,-11
Cc1nn(Cc2ccc(C(=O)N3N=C(C(F)F)CC3(O)C(F)F)o2)c(C)c1[N+](=O)[O-] (stereo unspecified),1,2100,0,3,5
COc1ccc(N(CC(=O)NCC2CCCO2)S(=O)(=O)c2ccc(C)cc2)cc1OC (stereo unspecified),0,16225*,0,-1,-8
O=C(Nc1ccc(N2CCCC2)c(Cl)c1)c1ccc([N+](=O)[O-])o1,-12,3079,0,-14,45*
COc1cccc(/C=N/Nc2ncnc(N)c2[N+](=O)[O-])c1OC,2,21088*,5,8,/
SMILES,Anthrax LF prot,Bead autofluor,BoNT-A LC inh2,BoNT-F LC inh,PriA SSB inh
Cc1nc(NCCCn2ccnc2)c2ccccc2n1,-1,13700,-1,-2,7
Cc1oc2c3c(ccc2c(=O)c1-c1ccccc1)OCN(C1CCS(=O)(=O)C1)C3 (stereo unspecified),/,/,/,/,9
c1ccc(CN2CCN(c3ncccn3)CC2)cc1,2,4368,0,?,-7
COc1cccc2[nH]c3c(N4CCC(C)CC4)ncnc3c12,0,23249*,0,-4,-7
Cc1cccc2c1OCC/C2=N\NC(=O)COc1ccccc1Cl,1,22273*,1,0,/
Cn1c(SCC(=O)n2c3c(c4ccccc42)CCCC3)nnc1-c1ccccc1,-1,22437*,0,-1,6
c1cncc(-c2nc(NCCCn3ccnc3)c3ccccc3n2)c1,-3,4325,0,-4,40*
COc1ccc(NC(=O)CS(=O)(=O)c2ccc(C)cc2)c(OC)c1,10,3737,-2,10,-8
COc1ccnc2c1NCCC2,/,/,/,/,-2
Cc1ccc(C)c(NC(=S)NN=C2CCc3ccccc32)c1,/,/,/,/,9
CCOc1cc(C(=S)N2CCCC2)ccc1OC,6,3437,-1,7,10

# High-throughput results deposited in PubChem BioAssay by several laboratories.
